The results in this text go back to the OligoGym collection.
Also: reference of the scale not given here.

The target of the first experiment is MYCBPAP. Put plainly: pooled miR-30 sensor sort-seq; sequence = guide strand. The conditions noted are these: shRNA.
In the case of TGCAATTCTCTTAAAATCCTGG, the sensor-assay potency score (higher = more potent) was -0.695.
On the same count and under the same terms, under TTTCTTGTCTTCTTTGTCTTTG stands -0.276.
In the case of TTGTGCTTCTTGCTGTTGGGAC, the sensor-assay potency score (higher = more potent) was -0.31.
TATGACTTTCTTGTCATCCTTT returned a sensor-assay potency score (higher = more potent) of 0.0986.
Same read-out and setting: to TTGTAGGACATTGCTAACAGGT belongs -0.808; to TAGATCAGAAACAGACTCCGAT, 0.675; to TTCCAAAGAAAACCTGTCCTGA, -0.596.

The next experiment concerns the target MYCL1. The experiment is described as above. Particulars: shRNA.
Take TTCTTCCAGATGTCCTCGCTGG: the sensor-assay potency score (higher = more potent) is -0.137.
As to TCAATTTCTTCATTCTCCGAGT, the sensor-assay potency score (higher = more potent) was 0.102.
The sequence TTGCTTAGGATCACTACTTTGG returned a sensor-assay potency score (higher = more potent) of -0.448.
AATTCTTTTCTGCAACTGCTGC came in with a sensor-assay potency score (higher = more potent) of -0.74.
TTTCTCTGTAGCCATCCTCTTC gave a sensor-assay potency score (higher = more potent) of -0.97.
On the same count and under the same terms, under TTCTTTTCTGCAACTGCTGCTG stands -0.121.
ATAGTCGTAGAAATAGTGCTGG yielded a sensor-assay potency score (higher = more potent) of 0.222.
The same measure, in the same setting: to TCTTTTCTGCAACTGCTGCTGC belongs 0.0557; to TCATTCTCCGAGTCGCTTGGGC, -0.392.
In turn, TTAGGATCACTACTTTGGGGGC showed a sensor-assay potency score (higher = more potent) of -0.971.
The same measure, in the same setting: under TAGTCGTAGAAATAGTGCTGGT stands -0.671.
In the case of ATCAATTTCTTCATTCTCCGAG, the sensor-assay potency score (higher = more potent) came out at 0.219.

The target in another experiment is MYH14. The description is as above. Particulars: shRNA.
TTTCCGTCTTCCCAGCTCCAGA: the sensor-assay potency score (higher = more potent) was -1.5.
In turn, TTCACCTTGGTAAACAGCCGCC gave a sensor-assay potency score (higher = more potent) of -0.755.
The sequence TTGTAGTCGACCTTGCCCGCGT gave a sensor-assay potency score (higher = more potent) of -0.308.
For TTCCTCTGCCTCCTCGTCGGAT, the sensor-assay potency score (higher = more potent) was -1.06.
As to TAGAGCTGTCCCACTGTCCGGA, the sensor-assay potency score (higher = more potent) is 0.0775.
On to TTGAGGCGCAGAACCAGCCAGC, for which the sensor-assay potency score (higher = more potent) was -0.999.
TCATCTGCCATCTCATCCCGGT returned a sensor-assay potency score (higher = more potent) of -0.0949.
The same measure, in the same setting: to TGTCAGGATCTCGTATCGCTGC belongs -0.48; to TTGTCATTCTTCACTGTCTTGG, -0.287.
The sequence TCTGGTCTCTTGCTCTAGCTGC yielded a sensor-assay potency score (higher = more potent) of -0.396.
As to TAGTGGAGAACACTGAAGTCGG, the sensor-assay potency score (higher = more potent) was -0.73.
In turn, TTGGTGTTTTCCGTCTTCCCAG displayed a sensor-assay potency score (higher = more potent) of -1.05.

A further experiment deals with MYL4. Described as above. Particulars: shRNA.
With AAGTCTATCTTTACACTCTTGG, the sensor-assay potency score (higher = more potent) is -0.446.
TATCTTTACACTCTTGGGGTCA had a sensor-assay potency score (higher = more potent) of -0.527.
Consider TGAACTCTTCAATCTGGTCGGC, for which the sensor-assay potency score (higher = more potent) was determined as 0.0317.
In turn, TCGGCAGTGAAGTCTATCTTTA returned a sensor-assay potency score (higher = more potent) of -1.13.
TCTTCATCTCTCCAGTCGGGGT registered a sensor-assay potency score (higher = more potent) of -1.55.
In the case of TCTATCTTTACACTCTTGGGGT, the sensor-assay potency score (higher = more potent) was found to be 0.0138.
Sequence TTTATTAACAGGGAGGGCCTGT registered a sensor-assay potency score (higher = more potent) of -0.299.
The same measure, in the same setting: under ATCTTCATCTCTCCAGTCGGGG stands -0.885.
Consider TCTTTGAACTCTTCAATCTGGT, for which the sensor-assay potency score (higher = more potent) is -0.00801.
